In paper PMC7862700, “An all-to-all approach to the identification of sequence-specific readers for epigenetic DNA modifications on cytosine” one finds binding signal data, which are given here for one sequence.

What all share (test): DAPPL (digital affinity profiling via proximity ligation, sequencing); 10 mM Tris-HCl pH 7.5, 50 mM NaCl, 1 mM DTT, 4% glycerol, room temperature, 30 min; GST-TFs on glutathione beads, 16-mer random dsDNA library, 0.1% formaldehyde crosslink after washing; high values mean tight binding
Experiment [1] addresses T1, FLI1 (Homo sapiens, UniProt Q01543 1-452).
T1 sequence: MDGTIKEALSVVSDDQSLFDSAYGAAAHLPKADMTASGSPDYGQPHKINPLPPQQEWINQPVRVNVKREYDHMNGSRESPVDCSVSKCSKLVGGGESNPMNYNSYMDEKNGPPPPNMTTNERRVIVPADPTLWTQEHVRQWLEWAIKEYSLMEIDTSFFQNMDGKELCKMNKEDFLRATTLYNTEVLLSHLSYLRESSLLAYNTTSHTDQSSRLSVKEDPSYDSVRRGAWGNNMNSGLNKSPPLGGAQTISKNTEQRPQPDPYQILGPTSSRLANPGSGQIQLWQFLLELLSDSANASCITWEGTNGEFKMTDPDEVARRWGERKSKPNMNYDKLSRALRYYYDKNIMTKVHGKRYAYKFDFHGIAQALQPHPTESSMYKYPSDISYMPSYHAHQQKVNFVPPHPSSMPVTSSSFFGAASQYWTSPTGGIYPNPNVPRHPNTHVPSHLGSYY
Particulars: protein: recombinant; tags: N-terminal GST; dsDNA, one strand shown. The method in brief:
(§1)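 Sequencing on an Illumina NextSeq500 followed washing, crosslinking with 0.1% formaldehyde, proximity ligation (BsaI/T4 ligase, 1 h, 37 °C) and PCR amplification of pools that had been incubated for 30 min at room temperature with 200 nmole of a random double-stranded 16-mer DNA library in Tris/NaCl/DTT/glycerol buffer. Each pool held DNA-barcoded human transcription factors, expressed in yeast as GST fusions and captured on glutathione beads, plus a tag-only sample. Binding signal is a hexamer's read frequency for a factor divided by its frequency in the tag-only sample.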

The target in experiment [2] is T2, ELK1 (Homo sapiens, UniProt P19419 1-428).
T2 sequence: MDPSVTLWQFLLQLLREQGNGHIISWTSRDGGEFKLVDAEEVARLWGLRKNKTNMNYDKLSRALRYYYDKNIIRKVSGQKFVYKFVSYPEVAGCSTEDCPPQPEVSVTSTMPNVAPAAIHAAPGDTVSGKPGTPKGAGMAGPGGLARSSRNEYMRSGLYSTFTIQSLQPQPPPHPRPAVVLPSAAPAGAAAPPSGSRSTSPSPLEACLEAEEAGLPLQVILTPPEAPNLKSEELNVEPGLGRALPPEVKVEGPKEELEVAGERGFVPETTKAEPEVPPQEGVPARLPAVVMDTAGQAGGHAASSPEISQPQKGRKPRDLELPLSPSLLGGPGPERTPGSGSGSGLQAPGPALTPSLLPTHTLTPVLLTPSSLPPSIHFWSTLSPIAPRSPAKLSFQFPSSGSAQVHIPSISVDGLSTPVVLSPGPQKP
Particulars: protein: recombinant; tags: N-terminal GST; dsDNA, one strand shown. The method in brief:
as §1

Experiment [3] deals with T3, GABPA (Homo sapiens, UniProt Q06546 1-454).
T3 sequence: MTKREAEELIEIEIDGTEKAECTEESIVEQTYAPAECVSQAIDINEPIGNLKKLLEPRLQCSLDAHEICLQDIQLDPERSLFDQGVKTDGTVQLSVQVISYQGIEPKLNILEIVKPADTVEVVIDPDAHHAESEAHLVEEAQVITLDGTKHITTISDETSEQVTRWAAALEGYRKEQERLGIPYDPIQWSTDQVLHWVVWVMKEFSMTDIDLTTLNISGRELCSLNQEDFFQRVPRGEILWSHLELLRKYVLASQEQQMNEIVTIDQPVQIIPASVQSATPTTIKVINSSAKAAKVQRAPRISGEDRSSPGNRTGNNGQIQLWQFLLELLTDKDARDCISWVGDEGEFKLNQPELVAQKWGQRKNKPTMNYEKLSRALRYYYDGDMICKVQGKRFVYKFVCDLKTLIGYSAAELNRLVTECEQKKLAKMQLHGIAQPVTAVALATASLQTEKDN
The note with it: protein: recombinant; tags: N-terminal GST; dsDNA, one strand shown. The method in brief: as §1

In experiment [4] the target is T4, ERG (Homo sapiens, UniProt P11308 1-479).
T4 sequence: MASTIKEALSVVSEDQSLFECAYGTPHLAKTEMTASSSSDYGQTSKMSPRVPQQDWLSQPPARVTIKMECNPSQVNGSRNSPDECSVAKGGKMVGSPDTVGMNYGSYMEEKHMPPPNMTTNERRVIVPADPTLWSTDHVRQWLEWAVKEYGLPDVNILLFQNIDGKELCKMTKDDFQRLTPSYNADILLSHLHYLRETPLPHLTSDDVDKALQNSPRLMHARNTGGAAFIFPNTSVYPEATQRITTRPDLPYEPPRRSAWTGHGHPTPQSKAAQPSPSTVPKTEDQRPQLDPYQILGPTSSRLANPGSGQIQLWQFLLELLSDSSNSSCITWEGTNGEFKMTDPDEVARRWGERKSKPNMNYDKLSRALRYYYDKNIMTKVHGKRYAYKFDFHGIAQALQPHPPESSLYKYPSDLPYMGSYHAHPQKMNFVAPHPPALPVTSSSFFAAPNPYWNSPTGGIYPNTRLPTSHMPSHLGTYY
The note with it: protein: recombinant; tags: N-terminal GST; dsDNA, one strand shown. The method in brief:
as §1

Experiment [5] deals with ELF1 (Homo sapiens, UniProt P32519 1-619). The note with it: protein: recombinant; tags: N-terminal GST; dsDNA, one strand shown. Put shortly: as §1
Chain of ELF1 (P32519 whole entry): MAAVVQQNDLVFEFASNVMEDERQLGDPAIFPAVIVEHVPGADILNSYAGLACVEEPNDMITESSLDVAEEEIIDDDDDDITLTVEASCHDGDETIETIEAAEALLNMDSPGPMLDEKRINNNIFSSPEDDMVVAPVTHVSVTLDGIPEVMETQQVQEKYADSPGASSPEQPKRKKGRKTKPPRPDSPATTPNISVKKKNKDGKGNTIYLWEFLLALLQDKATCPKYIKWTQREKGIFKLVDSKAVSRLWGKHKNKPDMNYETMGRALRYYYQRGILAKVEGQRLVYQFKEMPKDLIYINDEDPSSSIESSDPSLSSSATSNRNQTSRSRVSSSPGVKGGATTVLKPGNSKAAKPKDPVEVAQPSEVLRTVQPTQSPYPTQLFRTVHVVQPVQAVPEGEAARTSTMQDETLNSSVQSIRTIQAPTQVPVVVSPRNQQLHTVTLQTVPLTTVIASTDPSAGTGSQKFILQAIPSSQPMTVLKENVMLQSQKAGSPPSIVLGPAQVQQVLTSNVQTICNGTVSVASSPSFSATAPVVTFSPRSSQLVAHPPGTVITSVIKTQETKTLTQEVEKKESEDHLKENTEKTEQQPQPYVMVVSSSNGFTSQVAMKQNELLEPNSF
The target of experiment [6] is T5, EHF (Homo sapiens, UniProt Q9NZC4 1-300).
T5 sequence: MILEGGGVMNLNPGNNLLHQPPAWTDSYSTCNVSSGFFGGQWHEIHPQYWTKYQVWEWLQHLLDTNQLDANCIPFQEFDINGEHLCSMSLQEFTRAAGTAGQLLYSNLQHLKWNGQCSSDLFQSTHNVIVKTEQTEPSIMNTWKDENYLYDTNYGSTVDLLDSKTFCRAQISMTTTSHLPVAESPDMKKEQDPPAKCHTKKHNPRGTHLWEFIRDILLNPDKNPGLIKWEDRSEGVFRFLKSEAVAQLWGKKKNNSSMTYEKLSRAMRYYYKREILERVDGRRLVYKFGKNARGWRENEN
Particulars: protein: recombinant; tags: N-terminal GST; dsDNA, one strand shown. The method in brief:
as §1

In experiment [7] the target is SPI1 (Homo sapiens, UniProt P17947 1-270). Particulars: protein: recombinant; tags: N-terminal GST; dsDNA, one strand shown. The method in brief:
as §1

The target in experiment [8] is SPIB (Homo sapiens, UniProt Q01892 1-262). The note with it: protein: recombinant; tags: N-terminal GST; dsDNA, one strand shown. Put shortly: as §1
Chain of SPIB (Q01892 whole entry): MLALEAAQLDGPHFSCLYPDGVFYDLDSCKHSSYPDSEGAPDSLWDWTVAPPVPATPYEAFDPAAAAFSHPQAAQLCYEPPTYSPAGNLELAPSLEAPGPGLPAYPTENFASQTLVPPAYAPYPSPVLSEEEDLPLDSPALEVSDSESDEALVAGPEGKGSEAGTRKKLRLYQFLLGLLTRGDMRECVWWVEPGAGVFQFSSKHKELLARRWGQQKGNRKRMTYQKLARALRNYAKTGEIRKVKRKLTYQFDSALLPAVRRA
The target in experiment [9] is T6, ELK3 (Homo sapiens, UniProt P41970 1-407).
T6 sequence: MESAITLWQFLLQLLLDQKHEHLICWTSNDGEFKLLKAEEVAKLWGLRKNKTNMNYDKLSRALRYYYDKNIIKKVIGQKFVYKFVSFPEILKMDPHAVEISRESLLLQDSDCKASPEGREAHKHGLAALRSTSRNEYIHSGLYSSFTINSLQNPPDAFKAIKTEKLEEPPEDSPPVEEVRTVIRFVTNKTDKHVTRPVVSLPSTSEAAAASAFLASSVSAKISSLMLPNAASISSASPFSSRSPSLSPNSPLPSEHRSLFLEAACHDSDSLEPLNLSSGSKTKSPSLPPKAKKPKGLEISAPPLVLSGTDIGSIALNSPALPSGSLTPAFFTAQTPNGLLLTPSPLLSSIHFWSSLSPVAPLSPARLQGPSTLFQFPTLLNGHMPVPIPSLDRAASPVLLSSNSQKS
Particulars: protein: recombinant; tags: N-terminal GST; dsDNA, one strand shown. The method in brief:
as §1

The target of experiment [10] is T7, FEV (Homo sapiens, UniProt Q99581 1-238).
T7 sequence: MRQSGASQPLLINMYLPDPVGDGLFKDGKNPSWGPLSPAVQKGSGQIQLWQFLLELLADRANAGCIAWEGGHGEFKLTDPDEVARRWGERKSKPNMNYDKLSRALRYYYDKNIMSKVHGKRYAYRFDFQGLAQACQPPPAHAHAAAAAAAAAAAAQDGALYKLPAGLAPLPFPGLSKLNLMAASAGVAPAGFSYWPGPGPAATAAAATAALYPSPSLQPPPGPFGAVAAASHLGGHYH
Particulars: protein: recombinant; tags: N-terminal GST; dsDNA, one strand shown. Put shortly:
as §1

Experiment [11] addresses ETV5 (Homo sapiens, UniProt P41161 1-510). The note with it: protein: recombinant; tags: N-terminal GST; dsDNA, one strand shown. Put shortly:
as §1

Experiment [12] has as its target HSF1 (Homo sapiens, UniProt Q00613 1-529). Particulars: protein: recombinant; tags: N-terminal GST; chain copies: 3; dsDNA, one strand shown. The method in brief:
as §1

Experiment [13] has as its target T8, SPIC (Homo sapiens, UniProt Q8N5J4 1-248).
T8 sequence: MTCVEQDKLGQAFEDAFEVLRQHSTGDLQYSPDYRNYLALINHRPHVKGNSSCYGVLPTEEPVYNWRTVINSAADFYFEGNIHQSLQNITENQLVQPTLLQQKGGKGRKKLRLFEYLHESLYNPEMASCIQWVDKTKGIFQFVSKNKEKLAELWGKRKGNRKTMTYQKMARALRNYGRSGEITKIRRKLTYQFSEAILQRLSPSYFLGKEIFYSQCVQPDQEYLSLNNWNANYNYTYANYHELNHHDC
The note with it: protein: recombinant; tags: N-terminal GST; dsDNA, one strand shown. Put shortly: as §1

Experiment [14] addresses ELF4 (Homo sapiens, UniProt Q99607 1-663). The note with it: protein: recombinant; tags: N-terminal GST; dsDNA, one strand shown. The method in brief: as §1
Experiment [15] has as its target T9, ELK4 (Homo sapiens, UniProt P28324-2 1-405).
T9 sequence: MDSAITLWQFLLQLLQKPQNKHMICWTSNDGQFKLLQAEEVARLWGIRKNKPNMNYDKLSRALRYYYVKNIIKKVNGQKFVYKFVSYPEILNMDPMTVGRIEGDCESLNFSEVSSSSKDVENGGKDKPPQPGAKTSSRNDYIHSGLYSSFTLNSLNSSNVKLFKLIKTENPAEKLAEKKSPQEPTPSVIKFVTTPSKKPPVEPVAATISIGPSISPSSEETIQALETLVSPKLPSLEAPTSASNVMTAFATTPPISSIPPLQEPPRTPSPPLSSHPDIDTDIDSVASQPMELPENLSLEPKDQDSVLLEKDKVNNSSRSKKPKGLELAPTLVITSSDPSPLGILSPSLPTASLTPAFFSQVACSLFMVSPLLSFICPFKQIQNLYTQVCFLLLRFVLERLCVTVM
The note with it: protein: recombinant; tags: N-terminal GST; dsDNA, one strand shown. The method in brief:
as §1

For experiment [16], the target named is T10, ETV2 (Homo sapiens, UniProt O00321 1-342).
T10 sequence: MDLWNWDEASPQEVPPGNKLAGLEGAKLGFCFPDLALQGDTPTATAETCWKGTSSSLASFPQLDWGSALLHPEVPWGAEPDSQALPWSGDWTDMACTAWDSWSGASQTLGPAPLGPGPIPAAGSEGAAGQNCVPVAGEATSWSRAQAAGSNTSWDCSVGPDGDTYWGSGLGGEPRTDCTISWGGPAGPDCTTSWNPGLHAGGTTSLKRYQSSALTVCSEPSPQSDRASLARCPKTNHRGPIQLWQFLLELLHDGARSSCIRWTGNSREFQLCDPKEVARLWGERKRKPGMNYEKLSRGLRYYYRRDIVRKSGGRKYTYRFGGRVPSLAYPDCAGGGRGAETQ
The note with it: protein: recombinant; tags: N-terminal GST; dsDNA, one strand shown. The method in brief: as §1

For experiment [17], the target named is T11, ELF3 (Homo sapiens, UniProt P78545 1-371).
T11 sequence: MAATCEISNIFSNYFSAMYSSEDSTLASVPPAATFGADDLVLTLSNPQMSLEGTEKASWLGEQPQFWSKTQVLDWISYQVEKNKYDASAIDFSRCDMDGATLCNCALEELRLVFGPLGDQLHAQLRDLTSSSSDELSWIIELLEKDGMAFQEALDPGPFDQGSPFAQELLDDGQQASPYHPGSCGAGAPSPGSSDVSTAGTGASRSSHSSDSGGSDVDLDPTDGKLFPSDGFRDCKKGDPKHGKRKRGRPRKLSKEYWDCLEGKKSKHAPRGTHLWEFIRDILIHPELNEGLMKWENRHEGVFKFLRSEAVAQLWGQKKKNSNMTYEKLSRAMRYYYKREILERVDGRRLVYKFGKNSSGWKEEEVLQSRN
The note with it: protein: recombinant; tags: N-terminal GST; dsDNA, one strand shown. The method in brief:
as §1

For experiment [18], the target named is ETV1 (Homo sapiens, UniProt P50549 1-477). Particulars: protein: recombinant; tags: N-terminal GST; dsDNA, one strand shown. Put shortly: as §1
Chain of ETV1 (P50549 whole entry): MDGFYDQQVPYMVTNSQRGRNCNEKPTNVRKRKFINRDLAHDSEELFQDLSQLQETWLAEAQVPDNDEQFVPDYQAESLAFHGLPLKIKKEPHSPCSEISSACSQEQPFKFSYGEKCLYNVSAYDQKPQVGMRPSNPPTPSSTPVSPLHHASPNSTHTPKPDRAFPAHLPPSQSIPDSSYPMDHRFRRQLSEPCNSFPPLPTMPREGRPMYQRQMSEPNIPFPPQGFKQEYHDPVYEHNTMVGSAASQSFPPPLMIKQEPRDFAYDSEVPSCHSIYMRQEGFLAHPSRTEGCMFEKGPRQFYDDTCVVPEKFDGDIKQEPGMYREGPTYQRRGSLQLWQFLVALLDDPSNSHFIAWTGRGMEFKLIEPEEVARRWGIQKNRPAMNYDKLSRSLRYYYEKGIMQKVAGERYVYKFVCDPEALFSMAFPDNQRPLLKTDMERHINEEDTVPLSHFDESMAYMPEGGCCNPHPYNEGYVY

Chain of HSF1 (Q00613 whole entry): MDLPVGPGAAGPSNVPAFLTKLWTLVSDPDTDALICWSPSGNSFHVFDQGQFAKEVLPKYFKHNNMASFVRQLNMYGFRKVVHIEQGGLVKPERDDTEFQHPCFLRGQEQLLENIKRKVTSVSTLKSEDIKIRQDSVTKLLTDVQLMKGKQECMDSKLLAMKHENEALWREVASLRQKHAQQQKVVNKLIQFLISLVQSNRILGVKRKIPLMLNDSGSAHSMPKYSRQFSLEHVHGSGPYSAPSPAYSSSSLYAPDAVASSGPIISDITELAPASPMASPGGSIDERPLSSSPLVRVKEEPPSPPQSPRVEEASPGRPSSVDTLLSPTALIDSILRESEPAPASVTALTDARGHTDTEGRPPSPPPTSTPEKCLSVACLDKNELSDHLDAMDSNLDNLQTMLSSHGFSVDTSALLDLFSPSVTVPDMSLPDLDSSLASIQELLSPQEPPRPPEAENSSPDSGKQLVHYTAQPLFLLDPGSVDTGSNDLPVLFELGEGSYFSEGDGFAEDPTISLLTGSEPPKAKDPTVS
Chain of ELF4 (Q99607 whole entry): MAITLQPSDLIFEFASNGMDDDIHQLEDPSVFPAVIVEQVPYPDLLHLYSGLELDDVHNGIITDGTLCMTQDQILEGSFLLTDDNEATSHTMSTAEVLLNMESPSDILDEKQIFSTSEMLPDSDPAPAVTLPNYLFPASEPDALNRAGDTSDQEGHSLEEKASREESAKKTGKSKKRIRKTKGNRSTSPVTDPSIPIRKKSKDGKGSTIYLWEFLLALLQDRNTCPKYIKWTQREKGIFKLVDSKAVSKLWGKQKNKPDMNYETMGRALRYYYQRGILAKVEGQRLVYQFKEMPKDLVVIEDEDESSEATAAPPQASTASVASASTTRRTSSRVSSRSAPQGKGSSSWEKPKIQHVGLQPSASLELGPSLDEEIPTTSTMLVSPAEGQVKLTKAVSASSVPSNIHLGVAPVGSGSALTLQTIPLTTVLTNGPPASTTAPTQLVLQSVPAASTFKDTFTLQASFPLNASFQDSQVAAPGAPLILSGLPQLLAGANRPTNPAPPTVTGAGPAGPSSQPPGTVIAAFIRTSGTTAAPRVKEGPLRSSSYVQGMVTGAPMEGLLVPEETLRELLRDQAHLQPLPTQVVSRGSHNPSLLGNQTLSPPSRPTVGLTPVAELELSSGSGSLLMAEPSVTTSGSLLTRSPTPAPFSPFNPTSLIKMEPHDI
Chain of ETV5 (P41161 whole entry): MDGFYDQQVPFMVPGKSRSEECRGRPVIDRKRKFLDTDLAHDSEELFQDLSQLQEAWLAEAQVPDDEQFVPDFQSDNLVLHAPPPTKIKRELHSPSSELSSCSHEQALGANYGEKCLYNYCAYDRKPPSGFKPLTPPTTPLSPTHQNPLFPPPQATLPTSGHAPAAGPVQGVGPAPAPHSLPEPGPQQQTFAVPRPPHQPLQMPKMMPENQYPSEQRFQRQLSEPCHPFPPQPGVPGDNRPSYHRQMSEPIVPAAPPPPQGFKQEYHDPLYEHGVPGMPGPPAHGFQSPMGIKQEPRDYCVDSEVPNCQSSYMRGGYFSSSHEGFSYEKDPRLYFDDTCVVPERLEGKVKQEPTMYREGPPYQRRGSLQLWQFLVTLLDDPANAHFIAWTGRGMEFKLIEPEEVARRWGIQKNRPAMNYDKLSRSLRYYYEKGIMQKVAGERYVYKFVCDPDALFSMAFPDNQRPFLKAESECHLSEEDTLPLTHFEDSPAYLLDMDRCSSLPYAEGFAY

In the case of GAAGTA, the binding signal is 1.88 fold enrichment (6-mer frequency, TF over GST control) in experiment [1]; 2.23 fold enrichment (6-mer frequency, TF over GST control) in experiment [2]; 1.68 fold enrichment (6-mer frequency, TF over GST control) in experiment [3]; 2.03 fold enrichment (6-mer frequency, TF over GST control) in experiment [4]; 1.84 fold enrichment (6-mer frequency, TF over GST control) in [5]; 2.13 fold enrichment (6-mer frequency, TF over GST control) in experiment [6]. Also, the binding signal in [7] is 2.32 fold enrichment (6-mer frequency, TF over GST control); in [8], 1.95 fold enrichment (6-mer frequency, TF over GST control); in experiment [9], 2.1 fold enrichment (6-mer frequency, TF over GST control); in experiment [10], 2.05 fold enrichment (6-mer frequency, TF over GST control); in experiment [11], 2.16 fold enrichment (6-mer frequency, TF over GST control); in experiment [12] it was 1.02 fold enrichment (6-mer frequency, TF over GST control). Moreover, the binding signal in [13] was 2.19 fold enrichment (6-mer frequency, TF over GST control); in experiment [14], 1.74 fold enrichment (6-mer frequency, TF over GST control); in experiment [15], 1.71 fold enrichment (6-mer frequency, TF over GST control); in experiment [16], 1.89 fold enrichment (6-mer frequency, TF over GST control); in experiment [17] it was 2.08 fold enrichment (6-mer frequency, TF over GST control); in experiment [18], 2.11 fold enrichment (6-mer frequency, TF over GST control).
